Source: PubChem BioAssay AID588726 (The Scripps Research Institute Molecular Screening Center, 2011)
The campaign covered roughly 360,000 compounds. About 8,200 (2.3%) were called active. For the sample, actives were picked, then their nearest neighbours and some compounds at random. A number with no mark means an inactive call. No stated cut-off is given here; in the data, active means inhibition above about 27%; inactive means the rest.

Target: Fructose-bisphosphate aldolase (Mycobacterium tuberculosis (strain ATCC 25618 / H37Rv)) (UniProt P9WQA3)
Sequence (P9WQA3 whole entry, looked up): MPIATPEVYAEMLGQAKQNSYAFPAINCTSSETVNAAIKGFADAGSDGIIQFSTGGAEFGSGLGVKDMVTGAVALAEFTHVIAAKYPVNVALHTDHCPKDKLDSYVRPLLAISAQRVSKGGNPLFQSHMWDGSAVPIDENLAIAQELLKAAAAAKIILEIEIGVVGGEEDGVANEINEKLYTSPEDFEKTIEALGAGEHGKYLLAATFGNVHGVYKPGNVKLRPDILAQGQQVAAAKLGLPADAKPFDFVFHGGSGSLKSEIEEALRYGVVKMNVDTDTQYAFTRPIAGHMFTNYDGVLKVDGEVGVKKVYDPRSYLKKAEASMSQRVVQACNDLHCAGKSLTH
Test: M. tuberculosis aldolase activity blockers – biochemical, fluorescence, strain H37Rv, primary screen (AID 588726);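 further: 0% = vehicle and 100% = reference inhibitor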
Conditions: purified M. tuberculosis FBA, fluorescence read-out, at 1 µM, hits give high values

Structure (SMILES) | inhibition
O=C1COc2ccc(NC(=O)N3CCN(c4ccc(F)cc4)CC3)cc2N1 | 1.24%
c1ccc(Cc2c(-c3ccco3)nc3c4ccccc4ccn23)cc1 | 33.2% (active)
O=C(NCCc1ccccc1)c1c[nH]c2ccc(F)cc2c1=O | -1.25%
O=C(CCNC(=O)c1ccccc1)NN=Cc1ccc(Br)o1 | 0.48%
O=C(Nc1ccc(Cl)cn1)c1ccccc1-c1ccccc1 | -2.1%
Cc1cccc(NC(=O)Cc2ccc(Br)cc2)n1 | -1.42%
COc1ccc(-c2nc3cnccn3c2NC2CCCCC2)cc1-c1cccc(Cl)c1 | 24.3%
CN(Cc1ccccc1Cl)C(=O)C1CCC(=O)N(CCc2cccc(F)c2)C1 (configuration not stated) | -0.04%
O=C(Nc1ccc(F)cc1)c1cccnc1N1CCOCC1 | 1.16%
CCOC(=O)CNC(=O)CN1C(=O)CCSc2ccccc21 | 0.13%
COc1ccc2c3c(c(=O)oc2c1OCC(=O)C(C)(C)C)CCCC3 | 63.3% (active)
COc1ccc(/C=N/NC(=O)C(C)N(c2ccc(OC)cc2)S(C)(=O)=O)cc1 (configuration not stated) | -1.16%
Brc1cnc2ccccc2c1N1CCCCC1 | 51.2% (active)
Cc1ccc(CCn2c3c(c4ccccc42)CN(C)CC3)cn1 | 4.44%
COc1ccc(OC)c(NC(=O)Cn2c(=O)oc3ccccc32)c1 | -2.86%
OC(COCCC12CC3CC(CC(C3)C1)C2)CN1CCCCC1 (configuration not stated) | -2.2%
CCOC(=O)CSc1nc(N2CCOCC2)c2c(c1C#N)CC(C(C)C)OC2 (configuration not stated) | 0.67%
COc1ccccc1C(=O)NCC(=O)NCCSc1ccc(Br)cc1 | -1.16%
O=C(CCc1ccccc1)Nc1nn[nH]n1 | 2.03%
COc1cc(C2NC(=O)NC(c3ccccc3)=C2C(C)=O)c(Br)cc1OCC(N)=O (configuration not stated) | 1.26%
Cc1[nH]n(-c2ccccc2)c(=O)c1CCOC(=O)c1ccc(C(F)(F)F)cc1 | -0.48%
COC(=O)c1cnn2c(C(F)(F)F)cc(-c3ccco3)nc12 | 14%
C=CCn1cc(C(=O)NCc2ccc(Cl)cc2)c(=O)c2cc(S(=O)(=O)N(CC)CC)ccc21 | 3.32%

Structure (SMILES) | inhibition
Cc1cc2nc(C(F)(F)F)cc(-c3cccs3)n2n1 | 9.4%
CCCCn1c(O)c(N=NC(=O)Cn2c(C(F)(F)F)nc3ccccc32)c2ccccc21 | 3.68%
Cc1ccc(S(=O)(=O)n2oc(=O)c(C3CCCCC3)c2N)cc1 | -0.6%
CCN(CC)CCC(c1ccc2c(c1)OCO2)c1c(OC)cc(OC)c2c(-c3ccccc3)cc(=O)oc12 (configuration not stated) | 4.6%
O=C(CN(C(=O)c1csnn1)c1cccc(Cl)c1)NC1CCCC1 | 2.14%
CCC(=O)Nc1c(S(=O)(=O)c2ccccc2)c2nc3ccccc3nc2n1Cc1ccccc1 | 71.7% (active)
O=C1CCC(=O)N1CCOP1(=O)COc2ccccc2OC1 | 3.44%
Cc1cccc(NC(=O)c2sc3nc(N4CCOCC4)c4c(c3c2N)CCCC4)c1 | 39.1% (active)
OC(CN=c1sc2ccccc2n1CC(O)COc1ccccc1)COc1ccccc1 (configuration not stated) | -7.04%
Cc1nc2cccnc2nc1C | -0.64%
CCN(C(=O)CSc1ncnc2c1cnn2-c1ccccc1)C1CCS(=O)(=O)C1 (configuration not stated) | 32.7% (active)
Brc1cnc(N2CCCC2)nc1N1CCCCC1 | 4.23%
O=C(Cc1cccs1)N(CC1CCCO1)C1(C(=O)NC2CCCCC2)CCCCC1 (configuration not stated) | -1.48%
Cc1ccc(NS(=O)(=O)c2c(C)[nH]c(C)c2C(=O)N2CCCCC2)c(C)c1 | 1.03%
Cc1ccc(C2Nc3cccc4cccc(c34)N2)cc1 | 49.3% (active)
Cc1cc(C(=O)OCC(=O)Nc2nccs2)c2ccccc2n1 | -2.68%
O=C(Nc1cccc(Cl)c1)Nc1ccccc1NS(=O)(=O)c1cccs1 | -6.91%
O=C1CC2(CCCC2)Oc2ccc(Cl)cc21 | 2.17%
O=S(=O)(c1ccc(Cl)s1)N1CCC2(CC1)OCCO2 | 0.69%
CCOc1ccc(NC(=O)c2ccc(NC(=O)C3CCCO3)cc2)cc1 (configuration not stated) | 0.48%
Cc1ccc(S(=O)(=O)N(C)CC(=O)OCC(=O)N2CC(=O)Nc3ccccc32)cc1 | 0.54%
COc1ccccc1N1CCN(CC(=O)NCCc2ccc(S(N)(=O)=O)cc2)CC1 | 0.12%
Cc1ccc(S(=O)(=O)N2C[C@@H](C)[C@]3(C2)[C@H](O)[C@H](OC(=O)NCc2ccccc2)C[C@H]2C(=O)N(c4ccccc4)C(=O)[C@H]23)cc1 | 67.2% (active)

Structure (SMILES) | inhibition
CCCc1nc2sc3c(c2c(=O)n1NC(=O)CCCl)CCCC3 | -0.17%
C[C@H]1CN([C@@H](C)CO)C(=O)c2cc(-c3cccc(F)c3)cnc2O[C@@H]1CN(C)S(C)(=O)=O | 2.59%
COc1cc2sc(C)nc2cc1C | 4.23%
COCc1cc(=O)[nH]c(SC)n1 | 2.44%
CCc1cc(C(c2ccccc2OC)N2CCOCC2)c(NC(=O)c2ccccc2)s1 (configuration not stated) | -1.6%
Cn1nc(C(F)(F)F)cc1-c1ccc(/C=C(\C#N)C(=O)c2cccc(C(F)(F)F)c2)s1 | 0.1%
Cc1cccc(C(=O)Nc2ccc3c(c2)C(=O)N(CC(C)C)C3=O)c1 | 8.31%
COCc1c(C(=O)OCc2c(C)noc2C)oc2ccccc12 | 5.69%
CSc1nnc(-c2ccncc2)n1CCCN1CCCC1=O | 0.93%
CCOc1ccc(-c2nnc(-c3ccco3)o2)cc1 | 54% (active)
CCOC(=O)N1CCN(C(=O)c2cc3c(ccc4ccccc43)oc2=O)CC1 | 48.8% (active)
CCCN1CCN(C(=O)Cn2ncc3ccccc32)CC1 | 2.25%
Cc1nc2ccc(C(=O)N3CCSCC3)cc2s1 | -8.83%
CC1=C(C(=O)N2CCOCC2)CC(CC(=O)NCc2cccs2)C(=O)N1CCCN1CCCC1=O (configuration not stated) | 2.87%
CCCCn1c(=S)[nH]c2ncccc2c1=O | 0.66%
O=C(COc1ccc2c3c(c(=O)oc2c1)CCCC3)NCC(O)c1ccccc1 (configuration not stated) | 15.8%
CC1(C)Cc2cccc(OCC(=O)N3CCN(c4ccc([N+](=O)[O-])cc4)CC3)c2O1 | -5.39%
C=CCNC(=O)c1ccc2c3n(nc2c1)-c1ccc(C)cc1CO3 | 46.8% (active)
O=C(CSCc1ccccc1Cl)NNC(=O)c1ccccc1 | -0.9%
CC(=O)NCC(=O)N1CCCC(C(=O)c2ccc3c4c(cccc24)CC3)C1 (configuration not stated) | 33.7% (active)
CC(C)C1CCN(C(=O)C2CCC(=O)N(C3CCCCCC3)C2)CC1 (configuration not stated) | -1.51%
Cc1ccc2[nH]c3c(=O)n(Cc4ccccn4)cnc3c2c1 | 29.9% (active)
Cc1cc(C)nc(Nc2n[nH]c(-c3ccccc3N)n2)n1 | 15.2%

Structure (SMILES) | inhibition
Cc1nc2nc(C)c(NS(=O)(=O)c3ccc(C(C)(C)C)cc3)c(=O)n2[nH]1 | 1.79%
COc1ccc(S(=O)(=O)N2CCC(C(=O)NCCC(=O)NCCc3cccc(F)c3)CC2)cc1 | 3.06%
COc1ccc(CCNC(=O)Cn2c(=O)n(CC3CCCO3)c(=O)c3ccccc32)cc1OC (configuration not stated) | 4.02%
Cc1cc(C(=O)N2CCC(C(=O)O)CC2)c(C(F)(F)F)o1 | -0.52%
CC1CCCN(c2ccc(C(=O)NCCc3ccccc3)cn2)C1 (configuration not stated) | 2.27%
O=S(=O)(c1ccc(Cl)cc1)c1nc(-c2ccccc2F)oc1NCCN1CCOCC1 | -1.99%
Cc1cc(C)c2nc(-c3ccco3)cc(C(=O)O)c2c1 | 105% (active)
COC(=O)C1=NNC2(c3ccc(C)cc3)C(=O)N(c3cccc(C)c3C)C(=O)C12 (configuration not stated) | -2.73%
CCn1c(=O)cc(SCC(=O)NCCC2=CCCCC2)c2ccccc21 | 6.21%
CC(Sc1sc(=S)sc1SC(C)C(=O)O)C(=O)O (configuration not stated) | -1.78%
Cc1nc2ccc(NC(=O)C3CCCCC3)cc2s1 | 2.5%
Cc1nn(Cc2ccccc2)c(C)c1C(=O)NCCCN1CCCC1=O | -1.19%
CCOC(=O)N1CCC(NC(=O)Cn2cc3c(n2)CCCCC3)CC1 | 3.04%
C=CCn1cc(-c2cccc(C(F)(F)F)c2)cc(C#N)c1=O | 47.4% (active)
Cc1ccc(S(=O)(=O)c2nc(NCCCn3ccnc3)sc2Cl)cc1 | 0.32%
COc1ccc(N2CCN(C(=S)Nc3ccc(S(N)(=O)=O)cc3)CC2)cc1 | -1.46%
CN(C)/C=N/c1cc(=O)n(C)c(=O)n1CC1CC1 | -0.52%
Cn1nccc1NS(=O)(=O)c1ccc(F)cc1 | -0.97%
O=C(NC(=S)Nc1ccccc1C(=O)O)c1ccc(-c2ccc(Br)cc2)o1 | 10.4%
CC(=O)N1CCSc2ccc(S(=O)(=O)N3CCC(C)CC3)cc21 | 3.62%
Cc1ccc(C(=O)NC2CCN(C(=O)Nc3ccccc3Cl)CC2)cc1 | -1.09%
O=C(Cc1ccccc1)N1N=C(c2ccncc2)CC1(O)C(F)(F)F (configuration not stated) | -4.28%
CCN(CC)CCn1c(N)c(S(=O)(=O)c2ccccc2)c2nc3ccccc3nc21 | 73.8% (active)
